Rab9 promoter act = activates the Rab9 promoter. Potency, µM (top dose mostly 9.22 µM), for inactives: top-dose activation, negative = inhibition, actives largely listed as activators. Huh7 Rab9 promoter-luciferase reporter, luminescence, 24 h. 2.8% of 320,000 active; also: % of control where 0% means no effect; nearly all actives have a fitted effect of over 60% in size
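Cells were plated at 1500 per well in reduced-serum medium with 10% FBS and left 2 h. Compound in DMSO was then added for 24 h at 37 °C. Reporter signal was read by luminescence after 10 min with luciferase detection reagent.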
SMN2 splice enh = enhancers of SMN2 splice variant expression. HEK293 SMN2-luciferase splicing reporter, luminescence, 30-36 h. Potency, µM (highest dose often 46.1 µM), without a hit: top-dose activity change, positive = activation, usual class: activators. 2.8% of 210,000 active; also: % of control where 0% means no effect; nearly all actives have a fitted effect of over 55% in size
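HEK293 cells carry an SMN2 minigene-luciferase reporter in which exon 7 inclusion puts luciferase in frame. Cells were seeded at 2000 cells/well, attached for 10-12 hours, then exposed to compounds for 30-36 hours at 37C before ONE-Glo luminescence.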
FLuc counter = inhibits or activates purified firefly luciferase, miR-21 counter-screen; P08659; purified FLuc, Km substrates, luminescence inhibition; Potency, µM (titrated, usually from 57.5 µM), without a hit: top-dose activity change, negative = inhibition, most hits filed as inhibitors; 6.9% of 360,000 active; AID 588342;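 also: plate controls were vehicle for no effect and reference inhibitor for full effect; nearly all actives have a fitted effect of over 55% in size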
Target sequence (P08659 whole entry, looked up): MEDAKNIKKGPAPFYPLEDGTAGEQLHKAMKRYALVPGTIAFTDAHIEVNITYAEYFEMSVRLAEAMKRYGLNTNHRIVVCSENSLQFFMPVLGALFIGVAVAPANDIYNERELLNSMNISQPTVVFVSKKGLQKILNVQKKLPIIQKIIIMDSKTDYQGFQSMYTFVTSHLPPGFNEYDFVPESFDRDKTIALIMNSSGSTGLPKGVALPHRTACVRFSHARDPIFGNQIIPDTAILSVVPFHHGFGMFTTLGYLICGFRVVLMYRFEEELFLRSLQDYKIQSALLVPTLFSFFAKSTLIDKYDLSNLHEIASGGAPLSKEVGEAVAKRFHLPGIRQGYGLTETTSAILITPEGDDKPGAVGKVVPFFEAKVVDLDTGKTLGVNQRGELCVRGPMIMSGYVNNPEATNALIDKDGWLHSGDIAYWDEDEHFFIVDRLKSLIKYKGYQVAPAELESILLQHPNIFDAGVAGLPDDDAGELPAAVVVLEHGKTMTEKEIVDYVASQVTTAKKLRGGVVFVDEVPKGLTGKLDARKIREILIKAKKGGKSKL
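Biochemical qHTS of compounds, final roughly 60 µM downward over six points, against 10 nM purified firefly luciferase using Km concentrations of substrates (10 uM D-luciferin, 10 uM ATP) in Tris acetate pH 7.5 buffer; luminescence output.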
NPC1 prom act = activators of NPC1 promoter; Potency, µM (titrated, usually from 9.22 µM), for the others: top-dose activation, hits mostly activators; 2.4% of 320,000 active; AID 485313; Huh7 NPC1 promoter luciferase reporter, 24 h; also: % of control where 0% means no effect; nearly all actives have a fitted effect of over 60% in size
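Stably transfected Huh7 (NPC1 promoter→luciferase), 1500 cells/well in Opti-MEM + 10% FBS, 2 h settle, then compound 24 h at 37 °C. Luminescence after 10 min with Amplite reagent.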
ELG1 genotoxic = genotoxicity induction in ELG1-luciferase HEK293T cells; HEK293T ELG1-luciferase reporter, luminescence, 16 h; Potency, µM (series often up to 46 µM), for inactives: at the top dose activity change, positive = activation, most hits filed as activators; 1.3% of 330,000 active; also: % of control where 0% means no effect; nearly all actives have a fitted effect of over 60% in size
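16 hr compound incubation (37 °C, 5% CO2) of HEK293T cells carrying luciferase-tagged ELG1; luciferase then measured by ONE-Glo luminescence after 30 min at RT.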
An asterisk follows results filed as active; ? = inconclusive; · = no result given; ! = repeats disagree; [ ] = remark or other dose. Only some compounds are listed: those with a hit (about 7.5% of all), similar ones and a draw of the others. Calls follow the shape of the dose curve; as a rule, active = well fitted curve in the direction sought with a large enough effect; inconclusive = small, poorly fitted or top-dose-only effect, or another doubt; inactive = no such curve, though single readings can be large; an effect the other way counts as inactive or inconclusive. Potency is read from the fitted curve at half-maximal effect.

SMILES	Rab9 promoter act	SMN2 splice enh	FLuc counter	NPC1 prom act	ELG1 genotoxic
Cc1ccc(C(=O)Nc2nc(-c3ccccn3)cs2)s1	-2%	·	6.7µM*	28%	15µM*
Cc1ccc(NC(=O)Nc2ccon2)cc1	?	·	?	25%	14%
CC(C)OC(=O)c1cccc(-c2ccc(C=O)o2)c1	15%	13µM*	?	17%	?
O=C(Nc1ccc2oc(-c3ccccc3)nc2c1)c1cccs1	2.5µM*	3.2µM*	3.8µM*	4µM*	?
O=c1oc2c(CN3CCOCC3)c(O)ccc2c2c1CCCC2	-2%	-15%	0%	23%	-14%
COc1ccc2c(c1)CCc1c(C(=O)Nc3ccc(C#N)cc3)noc1-2	·	18%	-2%	·	·
COc1ccc(-c2cc(-c3ccccc3)nc(SC(C)C(=O)O)c2C#N)cc1 (centres undefined)	1%	·	-19%	-6%	6%
CCc1ccc(CN(C(=O)c2oc3ccccc3c2C)C2CCS(=O)(=O)C2)cc1 (centres undefined)	1%	·	0%	-4%	0%
CC(=O)c1ccc(NC(=O)c2nc3ccccc3n(C)c2=O)cc1	·	·	4.8µM*	·	·
Brc1ccc(/C=N/c2nc3ccccc3n2CCN2CCOCC2)cc1	-1%	8%	24µM*	-2%	2%
COc1ccc(NC(=O)c2cc(-c3ccc(OC)c(OC)c3)nc3ccccc23)c(OC)c1	18%	·	7.6µM*	14%	0%
COc1ccc(/C=N/NC(=O)c2ccncc2)c(OC)c1	3%	·	?	-1%	-2%
Cc1cccc(OCC(=O)Nc2ccc3c(c2)nc(CCN2CCN(c4ccccn4)CC2)n3C)c1	-21%	·	-11%	-19%	-15%
CN(C)CCNC(=O)Nc1ccc(Cl)c(Cl)c1	-4%	-5%	1%	-1%	2%
O=C(NCC(O)c1ccccc1)c1ccccc1 (centres undefined)	4µM*	·	21µM*	2.8µM*	?
COc1ccc(-c2nnc(-c3ccc(F)cc3)o2)cc1	1µM*	·	2.1µM*	1.3µM*	3.7µM*
NC(=O)c1sc2nc3c(c(-c4ccco4)c2c1N)CCCC3	-3%	·	-10%	-1%	-15%
CCOc1ccc2nc(N3C(=O)/C(=C/c4ccc(Cl)cc4)NC3=S)sc2c1	3%	6%	9.5µM*	13%	0%
CCOC(=O)N1CCN(C(=O)C(CC)n2nc(C)c3sc4ccccc4c3c2=O)CC1 (centres undefined)	-3%	-17%	0%	-5%	-7%
Cc1csc2nc(-c3cccc(NC(=O)c4ccccc4Cl)c3)cn12	·	·	12µM*	·	·
CCc1ccc(Nc2cc(C)nc3nc(C)nn23)cc1	3%	-9%	0%	0%	1%
O=C(Nc1ccc(F)cc1F)Nc1sccc1-c1nc2ccccc2s1	-12%	·	-19%	-6%	-6%
Cc1cc(Cl)ccc1NC(=O)CN(c1ccccc1Br)S(C)(=O)=O	·	16%	-2%	·	·
CCc1nnc(NC(=O)C(CC)CC)s1	-1%	·	3%	-3%	0%
CCOc1ccc2nc(NC(=O)CN3CCN(C)CC3)sc2c1	10%	23%	?	6%	14%
SMILES	Rab9 promoter act	SMN2 splice enh	FLuc counter	NPC1 prom act	ELG1 genotoxic
O=C(O)C1CCC(c2ccc(-c3ccccc3)cc2)CC1 (centres undefined)	?	·	6.7µM*	2.8µM*	?
Cc1ccc(OCCCC(=O)Nc2ccc(Br)cc2)cc1	-6%	2%	-1%	-3%	6%
CC1=C/C(=C(/c2cc(C)c(O)c(Br)c2)c2ccccc2S(=O)(=O)O)C=C(Br)C1=O	-3%[1.84 µM]	·	15µM*	-9%	-11%
COc1ccc(C(=O)NCCSC2CCCCC2)cc1	?	16µM*	13µM*	?	?
O=C(Nc1ccc(F)cc1)c1ccc(-n2cnc3cccnc32)cc1	·	·	-2%	·	·
CC1=NNC(=O)C1CC(=O)N/N=C/C=C/c1ccccc1 (centres undefined)	-5%	·	6%	0%	-1%
CC(C)C1Oc2ccccc2N(CC(=O)N2CCOCC2)C1=O (centres undefined)	4%	·	0%	-2%	5%
Cc1ccc(C(=O)/C=C/c2ccc3ncccc3c2)cc1	13%	·	3.8µM*	13%	?
N#Cc1cccc(-c2csc(N3CCC(C(N)=O)CC3)n2)c1	·	·	-17%	·	·
Cc1ccccc1CNC(=O)CCNS(=O)(=O)c1ccc(OC(F)(F)F)cc1	10%	·	·	-3%	-2%
CC(C)Cc1csc(NC(=O)c2ccc(Cl)cc2)c1C(=O)O	0%	20µM*	?	11%	0%
CC(=O)c1ccc(N2CCN(c3ncnc4c3c(-c3ccccc3)cn4-c3ccc(Cl)cc3)CC2)cc1	·	·	2%	·	·
COc1ccccc1-c1noc(COC(=O)c2ccc(Br)o2)n1	-3%	·	1%	-4%	5%
Cc1oc(-c2ccc(C(=O)NCc3ccc(Cl)cc3)cc2)nc1CS(=O)(=O)c1ccccc1	·	·	-2%	·	·
Cc1ccc(NC(=O)N2CCc3ccccc3C2)cc1C	3.2µM*	·	8.5µM*	2.8µM*	?
COc1ccccc1OCCCCOc1ccccc1F	27%	-9%	13µM*	25%	8%
COc1ccc(/C=C/C(=O)c2ccc(O)cc2O)cc1	·	-5%	·	·	·
O=C(NCc1ccccc1)c1ccc2c(c1)OCCO2	?	19%	?	19%	9%
CCOc1ccc(NC(=S)N=Nc2c(O)[nH]c3ccccc23)cc1	-4%	-41%	-16%	-8%	-10%
CCOC(=O)c1ccc(NCc2nc3ccccc3n2C)cc1	3.2µM*	·	?	3.2µM*	27%
O=C(CCc1ccccc1)NC(=S)Nc1cccc(C(=O)O)c1	3.2µM*	·	4.8µM*	1.4µM*	?
Cc1c(/C=N\NC(=O)c2csc3ccccc23)cnn1C	15%	-2%	?	2%	8%
COc1ccc(-c2nnn(Cc3ccccc3F)n2)cc1	3.2µM*	16µM*	11µM*	3.5µM*	?
Nc1cccn2c(-c3ccc(Cl)cc3)cnc12	3.5µM*	11µM*	2.7µM*	?	?
N#Cc1cc2cc3c(cc2nc1SCC(=O)N1CCCC1)OCCO3	?	·	3%	?	3%
Cc1cc(C(=O)CSc2n[nH]c(N)n2)c(C)n1-c1ccc(F)cc1	?	-12%	19µM*	?	15%
CCOc1ccc2nc(NC(=O)CN3CCN(CC)CC3)sc2c1	0%	·	-18%	4%	3%
